From PubChem
The list is not random: actives were taken first. Their share in the collection is about 2.8%.
CF NFkB inh: inhibitors of cystic fibrosis induced NF-kB. KKLEB NF-kB-GFP reporter, PAF-induced, GFP fluorescence overnight. AID 588850. 360,000 compounds, 0.86% hits. inhibition, % at 5 µM;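 active means at least 50% inhibition at 5 µM, scaled per plate between neutral and stimulator controls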;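 further: PAF is a Pseudomonas aeruginosa culture filtrate used as stimulus; plate controls were PAF-stimulated DMSO wells for no effect and unstimulated DMSO wells for full effect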
HIF-2a block: blocks HIF-2a reporter activity; 786-0 RCC cells HIF-2a reporter, luciferase luminescence, overnight; inhibition, % at 18.8 µM; 360,000 compounds, 0.72% hits; AID 624352;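 active means inhibition of the luminescence signal of 40% or more relative to plate controls, in a single-dose primary screen at 18.75 µM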
Peg3 promoter: reduces Peg3 promoter-driven luciferase expression in HeLa. HeLa PEG-Prom luciferase reporter, luminescence, overnight. 360,000 compounds, 1.7% hits. inhibition, % at 20 µM;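 active means inhibition of at least 50% at 20 µM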
MITF TRPM1 inh: MITF TRPM1 promoter inhibition in SK-MEL-5 cells; inhibition, % at 12.5 µM; 330,000 compounds, 0.83% hits; SK-MEL-5 TRPM1 promoter luciferase, 24 h;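 active means mean inhibition across replicates of 60% or more, whatever share of single replicates reaches that level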
Beta2AR agonist: agonists of human beta-2 adrenergic receptor inducing internalization; P07550; Am2.2-beta2AR cells, FAP receptor internalization, flow cytometry; response, % (test concentration not listed); 340,000 compounds, 0.43% hits; AID 504454;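 active means response above a set limit, near 3 SD of response in nonfluorescent compounds, cut at about 42% in these data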
Target sequence (P07550 whole entry, looked up): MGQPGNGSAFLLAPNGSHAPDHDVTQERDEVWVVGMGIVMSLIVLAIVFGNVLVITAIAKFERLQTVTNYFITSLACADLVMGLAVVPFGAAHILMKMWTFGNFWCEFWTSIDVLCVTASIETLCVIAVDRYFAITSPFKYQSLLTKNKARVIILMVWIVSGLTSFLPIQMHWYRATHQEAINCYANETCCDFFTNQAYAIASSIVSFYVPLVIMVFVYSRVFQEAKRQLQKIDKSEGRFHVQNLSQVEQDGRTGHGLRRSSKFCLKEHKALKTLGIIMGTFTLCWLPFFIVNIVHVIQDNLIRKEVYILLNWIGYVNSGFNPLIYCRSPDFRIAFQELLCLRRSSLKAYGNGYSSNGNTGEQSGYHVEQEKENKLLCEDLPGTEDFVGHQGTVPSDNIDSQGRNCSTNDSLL
KKLEB cytotox: reduces viability of KKLEB cystic fibrosis airway cells | 360,000 compounds, 0.36% hits | activity change (cytotoxicity), % at 5 µM | AID 602141 | KKLEB CF airway cells viability, ATPlite luminescence, overnight; hits give low values; cells stimulated with P. aeruginosa culture filtrate;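 active means corrected activity change at or below -50% at 5 µM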
An asterisk follows results filed as active; / = not tested or not shown.

SMILES	CF NFkB inh	HIF-2a block	Peg3 promoter	MITF TRPM1 inh	Beta2AR agonist	KKLEB cytotox
CCCc1c(C(=O)N/N=C/c2ccoc2)nnn1-c1nonc1N	4	-5	0	/	/	4
COC(=O)C1=C(C)N(Cc2ccccc2)C(=NCc2ccccc2)N[C@H]1c1ccccc1	-16	-2	92*	83*	29	-17
CCNC(=O)C1(C)CCN(C(=O)c2ccc(F)c(Cl)c2)C1 (stereo unspecified)	0	3	-2	/	/	16
Cc1[nH]nc(NCCO)c1[N+](=O)[O-]	2	18	0	-13	8	7
CCOc1ccc(NCc2cccn2-c2nnc(N3CCC(C(=O)NCCCN4CC(C)CC(C)C4)CC3)s2)cc1 (stereo unspecified)	7	5	43	90*	23	-12
CCc1nnc2n1N=C(c1ccc(-c3cc(Cl)ccc3Cl)o1)CS2	-13	-6	63*	-24	2	-26
CCCN(CCC)CCNC(=O)c1cc2c(-c3ccc(Cl)cc3)nn(C)c2s1	-2	36	76*	4	25	-14
O=c1[nH][nH]c2c1C(c1cccc(C(F)(F)F)c1)OC(CCc1ccccc1)C2 (stereo unspecified)	/	2	/	/	/	/
O=C(CCN1CCc2ccccc2CC1)c1ccc2c(c1)OCCO2	10	16	106*	3	2	4
CCC1C(=NO)C(CC)C(c2ccccc2)NC1c1ccccc1 (stereo unspecified)	48	32	64*	-9	6	-8
O=C(CSc1nnc(-c2cccc(Br)c2)o1)NCC1CCCO1 (stereo unspecified)	0	8	-4	/	/	-3
CCC(=O)NC(c1cc(Cl)c2cccnc2c1O)C1CC1 (stereo unspecified)	2	15	36	34	-2	-10
On1ccccc1=S	-9	11	100*	75*	16	1
CC(CCC(=O)O)C1CCC2C3CCC4C[C@H](O)CCC4(C)C3CC(=O)C12C (stereo partly specified)	-3	14	-145	-3	12	-2
Cc1ccc(C(=O)CCS(=O)(=O)c2ccc(Cl)cc2)cc1	3	33	29	2	40	4
CC(C)NC(=O)C1(C)CCN1C(=O)c1ccc2c(c1)OCO2 (stereo unspecified)	14	10	-13	/	/	1
Cc1nn(-c2ccccc2)c(-c2ccccc2[N+](=O)[O-])c1CC#N	-9	14	13	/	/	-6
O=C1CSC(c2ccc3c(c2)OCO3)N1c1ccc(Oc2ccccc2)cc1 (stereo unspecified)	4	26	12	14	-13	-97*
CCOC(=O)c1c2ccc(OCC(=O)N/N=C/c3ccc(C)cc3)cc2n2ccccc12	-11	-30	84*	7	-1	-5
C[C@H]1CN([C@@H](C)CO)C(=O)c2c(c3ccccc3n2C)-c2ccccc2CO[C@H]1CN(C)C(=O)[C@@H]1CCCN1C	-1	-5	-7	/	/	-4
O=S(=O)(CCSc1ccccn1)c1nc2ccccc2s1	32	17	60*	11	0	-35
Fc1ccc2[nH]c3c(N4CCN(c5ccccc5)CC4)ncnc3c2c1	-14	-13	104*	33	17	-3
CCOC(=O)C1=CCN(S(=O)(=O)c2ccc(C)cc2)C1c1ccccc1 (stereo unspecified)	-5	-6	10	/	/	-10
C[C@H](CO)N1C[C@H](C)[C@H](CN(C)C(=O)NC2CCCCC2)Oc2ncc(Br)cc2C1=O	-24	2	4	/	/	11
COc1ccc(NC(=O)CN2C(=O)NC(C)(Cc3ccc(OC)c(OC)c3)C2=O)cc1 (stereo unspecified)	-3	10	4	/	/	-1
SMILES	CF NFkB inh	HIF-2a block	Peg3 promoter	MITF TRPM1 inh	Beta2AR agonist	KKLEB cytotox
COc1ccc(N2CCN(c3ncnc4c3[nH]c3ccccc34)CC2)cc1	-14	-2	29	29	-9	5
O=[N+]([O-])c1cc(-c2csc(NCCc3nc4cc(Cl)c(Cl)cc4n3CCCO)n2)ccc1Cl	-16	3	92*	-21	7	-22
COc1cc(CNC(C)(C)CO)cc(Br)c1OCc1ccc(Cl)cc1Cl	39	1	90*	-14	26	-42
O=C1/C(=C/c2ccccc2O)SC(=S)N1Cc1cccnc1	51*	7	108*	27	4	0
Cn1c(=O)c2c(SCC(=O)N3CCCc4ccccc43)nc(CC(C)(C)C)nc2n(C)c1=O	36	53*	23	3	8	-15
CCN1C[C@@H]2[C@@H]3C(=O)N(Cc4ccccc4)C(=O)[C@@H]3[C@](CC)(C1=O)N2C(=O)c1ccc(Cl)c(Cl)c1	2	14	6	3	-3	-9
CCOC(=O)C1=C(c2ccccc2)NC(N)=NC1c1ccc(OCc2ccc(Cl)cc2)c(OC)c1 (stereo unspecified)	3	4	110*	35	1	3
CCOC(=O)c1cc([N+](=O)[O-])c([N+](=O)[O-])cc1NC(C)=O	60*	23	109*	88*	74*	-21
Cc1cccc2c1c1ccc3c(c1n2C)C(=O)C=CC3=O	0	6	93*	94*	89*	-1
O=c1ccc2c(o1)/C(=C/C=C(Cl)Cl)CCC2	-2	-11	-13	-1	53*	-1
O=C(Nc1cccc(Cl)c1N1CCCC1)c1ccc([N+](=O)[O-])o1	10	7	10	23	-2	-3
CC(=O)OCCCNc1cc(Sc2ccc(C)cc2)c2nonc2c1[N+](=O)[O-]	30	12	30	38	9	4
O=C1c2ccccc2C(=O)C1c1nccc2ccccc12	-144	3	88*	55	-1	-65*
C=CCNC(=S)N/N=C/c1cn(-c2ccccc2)nc1-c1ccc(OC)cc1	53*	8	-14	-5	-18	-53*
COc1ccc(CNC(=O)CNC(C)c2ccc(F)cc2)cc1 (stereo unspecified)	-2	5	11	-8	9	4
O=C(NCCS(=O)(=O)NCc1cccs1)c1ccccc1	-22	0	-5	/	/	0
CCOC(=O)/C(N=Nc1ccc(F)cc1)=C(/O)c1ccc([N+](=O)[O-])cc1	67*	-1	-6	16	7	-14
O=C(N/N=C\c1ccc([N+](=O)[O-])o1)C1COc2ccccc2O1 (stereo unspecified)	-4	-1	-18	75*	5	7
Cc1cc2oc(=O)cc(CN3CCCCC3)c2cc1Cl	12	-15	-9	/	/	-20
CC(C)(C)NC(=O)C(c1ccc(C(F)(F)F)cc1)n1c(=O)c(-c2ccco2)nc2ccccc21 (stereo unspecified)	/	8	/	/	/	/
COc1ccc(/C=N/Nc2ncnc3c2[nH]c2ccc(C)cc23)c(OC)c1OC	9	-10	73*	2	10	-7
COc1ccc(OC)c(S(=O)(=O)N2CCN(c3ccccc3)CC2)c1	-12	9	17	-3	-4	13
O=C(NCc1ccccc1)Nc1nnc([C@@H]2C[C@H](O)[C@@H](CO)O2)s1	-8	3	-3	/	/	5
